Source: PubChem BioAssay (NCI)
The panel holds about 83,000 compounds, 20% with a hit somewhere; the sample as a whole holds those more often.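 Percent growth is the endpoint: 0 to 100 indicates growth inhibition (40 means 60% inhibition), 0 means no net growth, and negative values indicate cell death.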 Values without a mark were called inactive. The source made the active and inactive calls. The calls were made as follows: active = growth percent below 10; inactive = the rest.

Assays:
Assay in all cases: NCI-60 one-dose screen, 48 h (100 = growth as untreated, 0 = no growth, -100 = all killed)
Settings in all cases: 10 µM unless noted
NCI-H23 lung = system: NCI-H23 lung
NCI-H226 lung = system: NCI-H226 lung
NCI-H322M lung = system: NCI-H322M lung
HOP-62 NSCLC = system: HOP-62 NSCLC
NCI-H460 lung = system: NCI-H460 lung
HOP-92 NSCLC = system: HOP-92 NSCLC
NCI-H522 lung = system: NCI-H522 lung
A549/ATCC NSCLC = system: A549/ATCC NSCLC
786-0 renal = system: 786-0 renal
COLO 205 colon = system: COLO 205 colon

| SMILES | growth (NCI-H23 lung) | growth (NCI-H226 lung) | growth (NCI-H322M lung) | growth (HOP-62 NSCLC) | growth (NCI-H460 lung) | growth (HOP-92 NSCLC) | growth (NCI-H522 lung) | growth (A549/ATCC NSCLC) | growth (786-0 renal) | growth (COLO 205 colon) |
| --- | --- | --- | --- | --- | --- | --- | --- | --- | --- | --- |
| COc1cc(C2CC(=O)Nc3c2cnn3Cc2ccco2)cc2c1OCCO2 (stereo not given) | 96.6% | 92.4% | 82.5% | 88.3% | 76.6% | 109% | 44.4% | 80.6% | 98% | 81.2% |
| Nc1cc2nc3ccccc3sc-2cc1=O | 50% | 84.4% | 93.8% | 63.9% | 75% | 101% | 66% | 27.3% | 97.7% | 104% |
| CCCCCC(=O)N(CCCC)CCCC | 107% | 99.7% | 89.4% | 104% | 110% | 91.7% | 97.6% | 100% | 104% | 125% |
| CC/C=C\C[C@H](O)C/C=C1/C(=O)C=C[C@@H]1C/C=C\CCCC(N)=O | -38.3% (active) | -39.7% (active) | 29.7% | -15.6% (active) | -9.93% (active) | 37.6% | -19.3% (active) | -23.5% (active) | -24.2% (active) | -27.8% (active) |
| O=C(O)C(O)C(O)C(=O)O.[NH-]C1CCCCC1[NH-].[Pt+2] (stereo not given) | 107% | 102% | 117% | 98.8% | 103% | 100% | 93.5% | 111% | 99.9% | 106% |
| C/C(=C(/c1ccc(O)cc1)c1ccc(Cl)cc1)c1ccccc1 | -62.5% (active) | -80.4% (active) | -95% (active) | -90.8% (active) | -91.2% (active) | -96% (active) | -78% (active) | -85.8% (active) | -89.3% (active) | -82.8% (active) |
| O=C1c2cc3c(cc2-c2c1c1cc(F)c(F)cc1c(=O)n2C[C@H](O)CO)OCO3 | -30.4% (active) | -74.1% (active) | -3.54% (active) | -35.2% (active) | 1.39% (active) | 9.43% (active) | -3.34% (active) | -57.8% (active) | -20.8% (active) | -17.9% (active) |
| O=C(C[C@@H](C(=O)NCc1cccc(C(F)(F)F)c1)N1C(=O)[C@@H](N2C(=O)OC[C@@H]2c2ccccc2)[C@H]1/C=C/c1ccccc1)NC1CCN(Cc2ccccc2)CC1 | 36.2% | 88.6% | 73.1% | 72.7% | 13.1% | 76.7% | 33.8% | 53.5% | 76.3% | 45.7% |
| COc1ccc(-c2nn(-c3ccccc3)cc2/C=C2\SC(=O)NC2=O)cc1 | 94.8% | 98.9% | 117% | 101% | 97.5% | 96.6% | 81.6% | 105% | 81.1% | 123% |
| CCN(CC)C12CCCCC1(C)C(C#N)(C#N)C(C#N)=C(N)O2 (stereo not given) | 101% | 95.6% | 91.3% | 98.8% | 114% | 83.8% | 105% | 106% | 108% | 140% |
| CCN(CC)CCCC(C)N/C(=C1\C(=O)NC(=O)\C1=C(/NC(C)CCCN(CC)CC)c1cccc(OC)c1)c1cccc(OC)c1 (stereo not given) | -22% (active) | -21.3% (active) | -49.6% (active) | -6.86% (active) | -38.1% (active) | -1.22% (active) | -74.9% (active) | -52.9% (active) | 9.02% (active) | -62.9% (active) |
| O=C1Nc2ccccc2/C1=C/C(=N/c1nnc(-c2ccc(Cl)cc2)s1)c1ccccc1 | 29.1% | 84.3% | 77% | 51.5% | 63.7% | 26.3% | -95.7% (active) | 82.6% | -56.9% (active) | 0.635% (active) |
| O=c1c2c3c(sc2n2c(CCl)nnc2n1Cc1ccccc1)CCCC3 | -42.1% (active) | -60.9% (active) | -97% (active) | 54.7% | -11.5% (active) | -81.7% (active) | -57.1% (active) | 28.5% | -18% (active) | -39.1% (active) |
| COc1ccc(/C=N\NC(=O)CN2CCN(c3cc4c(cc3F)c(=O)c(C(=O)N/N=C/c3ccc(OC)cc3)cn4C3CC3)CC2)cc1 | 96.3% | 85.6% | 91.7% | 97.4% | 86.1% | 92.1% | 73.8% | 82.8% | 93.9% | 96.9% |
| COc1ccc2[nH]c(=O)c(/C=C/C(=O)c3ccc(Nc4nccc(-c5ccc6ccccc6c5)n4)cc3)cc2c1 | 104% | 96.6% | 97.7% | 102% | 102% | 81.8% | 99.5% | 97.3% | 93.5% | 104% |
| CCOc1ccc(Nc2nc(-c3c(C)nc4ncccn34)cs2)cc1 | 24.2% | 52.1% | 52.2% | 17.9% | 5.6% (active) | 18.2% | -6.3% (active) | 22.4% | 9.74% (active) | -60.8% (active) |
| COc1ccc(CN(c2ccc(C)cc2)C2OC(=O)c3ccccc32)cc1OC (stereo not given) | 106% | 91.1% | 99.6% | 106% | 101% | 91.3% | 97.2% | 88.3% | 98.5% | 138% |
| OCC1C2C=CC(C2)C1CO (stereo not given) | 108% | 109% | 114% | 90.9% | 121% | 60.5% | 97% | 89% | 101% | 191% |
| CC(=O)Oc1ccc(Nc2c3ccccc3nc3ccccc23)cc1 | 11.9% | -59.2% (active) | 19.9% | 11.2% | -26.5% (active) | -3.96% (active) | -69.7% (active) | -23.7% (active) | 16.5% | 3.96% (active) |
| O=C(CN1CCN(c2cc3c(cc2F)c(=O)c(C(=O)O)cn3C2CC2)CC1)Nc1cc(=O)[nH]c(=O)[nH]1 | 96.4% | 101% | 95.3% | 102% | 105% | 88.7% | 92.8% | 103% | 95.9% | 110% |
| O=S(=O)(Nc1ccc(Cl)cc1Cl)c1ccc(-c2cnc(C3CC3)o2)cc1 | 28.2% | 59% | 36.5% | 31.5% | 12.7% | 51.2% | -1.33% (active) | 26.5% | 41.4% | 4.78% (active) |
| Cc1ccc(-c2nc(/C=N/Nc3cc(C)nc4ccc(Br)cc34)c(C)o2)cc1 | 79.2% | 86.6% | -36.8% (active) | 97.7% | -81% (active) | 18.9% | -67.1% (active) | -56.1% (active) | -67% (active) | -68.6% (active) |
| CCCCNc1ccc2c3c1cccc3c(=O)n1c3ccccc3nc21 | 60% | 73.7% | 93.5% | 81.9% | 48.3% | 61.2% | 71.9% | 76.6% | 102% | 85.4% |
| Nc1ccc2c(c1)C(=O)NC2=O | 91.7% | 96.2% | 108% | 93.1% | 103% | 151% | 99.3% | 105% | 110% | 106% |
| Brc1cccc(-c2cc(-c3ccc4c(c3)OCCO4)[nH]n2)c1 | 42.5% [25 µM] | 25.2% [25 µM] | 46.2% [25 µM] | 20.4% [25 µM] | 10.3% [25 µM] | 62.8% [25 µM] | -5.75% [25 µM] (active) | 25.7% [25 µM] | 40.8% [25 µM] | -24.5% [25 µM] (active) |
| CC/C(=C(\c1ccccc1)c1ccc(OCCNC)cc1)c1ccccc1 | -90.5% (active) | -84.1% (active) | -99.5% (active) | -64.2% (active) | -71.3% (active) | -85.6% (active) | -74.9% (active) | -39.2% (active) | -92.7% (active) | -85.5% (active) |
| CC(C)c1c(C(=O)Nc2ccccc2)c(-c2ccccc2)c(-c2ccc(F)cc2)n1CC[C@@H]1CC=CC(=O)O1 | 1.14% (active) | 39.7% | 58.6% | 12.4% | 5.24% (active) | -24.5% (active) | -33.4% (active) | -9.24% (active) | -26.2% (active) | -49.9% (active) |
| CCN(CC)CC(O)c1cc(-c2ccc(Cl)cc2)nc2c(C)c(Cl)ccc12 (stereo not given) | -89.3% (active) | -15.8% (active) | -82.5% (active) | -100% (active) | -86% (active) | -46.8% (active) | -76% (active) | -85.8% (active) | -95.9% (active) | -100% (active) |
